Data published in the supplement of paper PMC6555819.

What was measured:
Experiment in all cases: PBM binding z-score (relative to random genomic background probes); higher = stronger binding; sequences stand for … in GC…GCGATTGACAGCGTAGAATGAAGG
[1] = tested on: FXR:RXRa (NR concentration 270 nM, RXRa partner concentration 90 nM)
Outline: (§1)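 Probes were double-stranded and carried 34-nt variable regions with direct-repeat seeds, single-nucleotide variants, half-site ablations and random human genomic background sequences, printed on custom Agilent 4×180K protein-binding microarrays. Arrays were incubated 1 h with ligand-free nuclear receptor dimers in PBS pH 7.4, 2% milk, 0.02% Triton X-100, 1 mM DTT, 0.2 mg/mL BSA and 0.4 mg/ml salmon testes DNA. Antibodies against each partner (one per run) detected binding, and scanned fluorescence was regression-normalized. Binding z-scores use the random background probes as reference.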

[2] = tested on: LXRa:RXRa (NR concentration 270 nM, RXRa partner concentration 90 nM)
Outline: as §1

[3] = tested on: LXRa homodimer (NR concentration 270 nM)
Outline: as §1

[4] = tested on: LXRb:RXRa (NR concentration 270 nM, RXRa partner concentration 90 nM)
Outline: as §1

[5] = tested on: LXRb homodimer (NR concentration 270 nM)
Outline: as §1

[6] = tested on: PPARa:RXRa (NR concentration 270 nM, RXRa partner concentration 90 nM)
Outline: as §1

[7] = tested on: PPARg:RXRa (NR concentration 180 nM, RXRa partner concentration 90 nM)
Outline: as §1

[8] = tested on: PPARg:RXRa 270nM:90nM, anti-RXR (NR concentration 270 nM, RXRa partner concentration 90 nM)
Outline: as §1

[9] = tested on: PPARg:RXRa 30nM:10nM, anti-RXR (NR concentration 30 nM, RXRa partner concentration 10 nM)
Outline: as §1

[10] = tested on: PPARg:RXRa 90nM:30nM, anti-RXR (NR concentration 90 nM, RXRa partner concentration 30 nM)
Outline: as §1

[11] = tested on: PPARg:RXRa DBDmut IVT, anti-RXR (DBD mutation: RXRa K156A/R161A, NR concentration 270 nM, RXRa partner concentration 90 nM)
Outline: as §1

[12] = tested on: PPARg:RXRa IVT, anti-PPARg (NR concentration 270 nM, RXRa partner concentration 90 nM)
Outline: as §1

[13] = tested on: PPARg DBDmut:RXRa IVT, anti-PPARg (DBD mutation: PPARg1 K132A/R137A, NR concentration 270 nM, RXRa partner concentration 90 nM)
Outline: as §1

[14] = tested on: PPARg DBDmut IVT, anti-PPARg (DBD mutation: PPARg1 K132A/R137A, NR concentration 270 nM)
Outline: as §1

[15] = tested on: PPARg homodimer (NR concentration 180 nM)
Outline: as §1

[16] = tested on: PXR:RXRa (NR concentration 270 nM, RXRa partner concentration 90 nM)
Outline: as §1

[17] = tested on: PXR homodimer (NR concentration 270 nM)
Outline: as §1

[18] = tested on: RARa:RXR (NR concentration 270 nM, RXRa partner concentration 90 nM)
Outline: as §1

[19] = tested on: RARa homodimer (NR concentration 270 nM)
Outline: as §1

[20] = tested on: RARb:RXRa (NR concentration 270 nM, RXRa partner concentration 90 nM)
Outline: as §1

| Sequence | PBM binding z-score [1] | PBM binding z-score [2] | PBM binding z-score [3] | PBM binding z-score [4] | PBM binding z-score [5] | PBM binding z-score [6] | PBM binding z-score [7] | PBM binding z-score [8] | PBM binding z-score [9] | PBM binding z-score [10] | PBM binding z-score [11] | PBM binding z-score [12] | PBM binding z-score [13] | PBM binding z-score [14] | PBM binding z-score [15] | PBM binding z-score [16] | PBM binding z-score [17] | PBM binding z-score [18] | PBM binding z-score [19] | PBM binding z-score [20] |
| --- | --- | --- | --- | --- | --- | --- | --- | --- | --- | --- | --- | --- | --- | --- | --- | --- | --- | --- | --- | --- |
| GCTTGTAGATCAGGGTTAAGAAAGACTAAGCTAA | 0.433 | 0.899 | -0.568 | 0.723 | -0.466 | 1.55 | 0.746 | 1.1 | 0.497 | 0.871 | 0.93 | 0.657 | -0.0573 | -0.809 | 0.18 | 0.366 | -0.121 | 0.69 | -0.311 | 0.352 |
| CCAGACAGGTGAGAAGGTAGCTCAGCCTCGATTA | -0.337 | -0.342 | -0.166 | -0.33 | -0.763 | 0.0761 | 0.0523 | 0.0588 | -0.801 | -0.121 | 0.778 | 0.189 | -0.969 | -0.906 | 0.136 | -0.331 | -0.00345 | -0.134 | 0.0537 | 0.327 |
| CAAACTACGTCACAGAGGTCAAAGTCCGTGCGTA | 4.81 | 5.44 | 5.72 | 5.02 | 1.87 | 5.12 | 3.52 | 4.59 | 1.9 | 3.91 | 0.625 | 2.48 | 1.33 | 0.372 | 2.66 | 5.74 | 2.1 | 5.74 | 1.25 | 3.98 |
| ATCTTTAGGTAACAAGTTCAGTGAAAGAGAGGAC | 1.21 | 1.09 | 0.889 | 1.08 | 1.44 | 1.41 | 0.762 | 1.44 | 0.49 | 0.949 | 2.13 | 1.75 | 1.64 | 1.45 | 1.33 | 1.95 | 1.87 | 1.32 | 1.15 | 1.85 |
| TCTGTTAGGTCAACGATGGTCAGCTAATCTGCTA | 4.02 | 3.8 | 0.814 | 2.6 | 1.88 | 3.76 | 2.17 | 3.13 | 3.15 | 3.12 | 3.53 | 4 | 2.9 | 2.09 | 2.86 | 2.43 | 0.247 | 3.28 | 1.58 | 4.37 |
| CAAACTAGGTCACGACAGGTCAAAGTCGAATGAC | 6.86 | 7.66 | 5.39 | 6.7 | 0.955 | 6.08 | 9.79 | 7.85 | 6.54 | 8.02 | 8.69 | 9.13 | 4.46 | 5.24 | 4.07 | 6.3 | 0.87 | 6.14 | 1.65 | 5.04 |
| TCATATAGGTAAAAGGTGAAAATCGGTGTGGTAA | 2.32 | 2.08 | 0.347 | 2.14 | 0.2 | 5.34 | 9.36 | 8.69 | 8.68 | 9.26 | 5.1 | 5.08 | 1.43 | 0.511 | 2.07 | 1.97 | 0.321 | 3.05 | 1.48 | 1.78 |
| ATCGAAAGGTCGAGGTGTGTATAGAGAAAGGGAA | 3.92 | 3.39 | 0.47 | 2.82 | 0.483 | 4.43 | 2.6 | 3.16 | 1.2 | 2.19 | 0.539 | 1.92 | 1.19 | 0.613 | 1.6 | 2.17 | 0.958 | 3.25 | 1.16 | 4.03 |
| ACAGACAGGTGAGTGAAGGTAACTCTGCTGGACG | 0.466 | 0.168 | -0.478 | -0.2 | -0.638 | 0.435 | 0.657 | -0.0647 | -0.0941 | 0.019 | 0.709 | 0.604 | 0.385 | 0.0284 | -0.0621 | -0.18 | -0.457 | 0.173 | -0.76 | 0.594 |
| CGACCAAGGTGAACAAGGTCGTTGATTACTATTC | 1.09 | 1.16 | -0.248 | 1.83 | -0.531 | 2.54 | 1.27 | 1.29 | -0.0265 | 0.643 | 1.95 | 2.6 | -0.104 | -0.33 | 0.615 | 2.45 | 1.03 | 1.99 | 0.125 | 2.22 |
| CCCACTGGGCCAAAAAGGTCATTGATGCCGATAA | 3.49 | 4.24 | 3.22 | 4.01 | 0.236 | 4.45 | 3.06 | 4.19 | 1.38 | 3.23 | 2.99 | 4.17 | -1.05 | -0.939 | 3.72 | 4.91 | 4.6 | 5.4 | 1.88 | 4.02 |
| GCAGAGAGGTGAAACGCAGGTAACTCAGGGTGGC | 0.782 | 1.12 | -0.671 | 0.662 | -1.3 | 2.86 | 1.21 | 1.02 | -0.323 | -0.000796 | 2.17 | 1.97 | -0.463 | -1.39 | -0.0516 | 0.34 | -0.544 | 1.48 | -0.435 | 1.88 |
| CTAGACAGGTGAGAAGGTAACTCAGCCTCGATTA | -0.0745 | -0.0361 | -0.246 | -0.171 | -0.733 | 0.677 | 0.508 | 0.818 | 0.0715 | 0.577 | 0.878 | 0.891 | 0.184 | -0.714 | 0.258 | -0.111 | 0.0997 | -0.121 | -0.138 | 0.44 |
| GCATATAGGTATTACAAGGTGAAAGTCCGATTGT | 0.758 | 0.25 | 0.246 | 0.0719 | -0.375 | 1.38 | 0.78 | 0.981 | 0.434 | 0.722 | 1.46 | 1.46 | 0.48 | 1.21 | 0.307 | 0.0796 | 0.205 | 1.69 | 0.465 | 0.417 |
